These results are taken from PubChem BioAssay (NCI).

About 79,000 compounds went through this panel and 15% of them were active in at least one assay; those are over-represented in the sample as a whole. Values without a mark were called inactive. Active and inactive are the calls of the source. Rule as the data show it: active = growth inhibition above about 70%; inactive = the rest.

Experiment [1] is described as follows: NCI Yeast Anticancer Drug Screen. Data for the rad50 strain (AID 155).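 Also: 0% = growth of vehicle-only cultures of the same strain.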 Conditions: S. cerevisiae rad50 strain growth inhibition, active compounds read high. The method, boiled down:
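Genetically altered yeast (DNA repair pathway); compound treatment; growth inhibition vs vehicle ctrl.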

A short description of experiment [2]: NCI Yeast Anticancer Drug Screen. Data for the mec2-1 strain (AID 157). Conditions: S. cerevisiae mec2-1 strain, active compounds read high. The method, boiled down:
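Compounds were applied to mec2-1 yeast cells. Their growth was then compared with that of vehicle-treated cultures to give growth inhibition.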

Experiment [3] can be described thus: NCI Yeast Anticancer Drug Screen. Data for the sgs1 mgt1 strain (AID 161).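 Also: 0% = growth of cultures given vehicle only.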 Conditions: S. cerevisiae sgs1 mgt1 strain, active compounds read high. The essentials: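 Yeast cells carrying a defined DNA-repair defect were exposed to test compounds. Growth inhibition was measured relative to vehicle-treated controls.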
A short description of experiment [4]: NCI Yeast Anticancer Drug Screen. Data for the cln2 rad14 strain (AID 165).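 Also: 0% = growth equal to vehicle treated cultures.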 As to conditions: S. cerevisiae cln2 rad14 strain, active compounds read high. The method, boiled down:
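Strain: cln2 rad14 yeast, altered in cell cycle control and DNA damage repair. Read-out: growth inhibition vs vehicle.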

Experiment [5] is described as follows: NCI Yeast Anticancer Drug Screen. Data for the bub3 strain (AID 167). As to conditions: S. cerevisiae bub3 mutant strain, active compounds read high. The method, boiled down:
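Yeast carrying a defined mutation is treated with each compound, and growth is compared with that of vehicle-exposed cells to give inhibition.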

Experiment [6] can be described thus: NCI Yeast Anticancer Drug Screen. Data for the mlh1 rad18 strain (AID 175). Conditions: S. cerevisiae mlh1 rad18 strain growth inhibition, active compounds read high. The method, boiled down:
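A repair-deficient yeast strain is exposed to test compound, and growth is scored relative to vehicle-treated controls.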

The mark [7] stands for this setting: at 5.0 µM (retest, dose inferred, filed as 0.5).
The mark [8] stands for this setting: at 50.0 µM (retest, dose inferred, filed as 5.0).

As to `CCCCCCCCCCCCCCCCC/C=N\NC(=O)CCCC(=O)N/N=C/CCCCCCCCCCCCCCCCC`, the growth inhibition in experiment [1] (setting [7]) is 1%; in experiment [1] (setting [8]), -3%; in experiment [1] (at 50.0 µM), 98.7% (active); in experiment [2] (setting [7]), -4%; in experiment [2] (setting [8]) it was -2%; in experiment [2] (at 50.0 µM), 99.1% (active). Also, the growth inhibition was -2% in experiment [3] (setting [7]); -3% in experiment [3] (setting [8]); 98% (active) in experiment [3] (at 50.0 µM); 4% in experiment [4] (setting [7]); 10% in experiment [4] (setting [8]); 99% (active) in experiment [4] (at 50.0 µM). Moreover, the growth inhibition was 7% in experiment [5] (setting [7]); 25% in experiment [5] (setting [8]); 99.2% (active) in experiment [5] (at 50.0 µM); 2% in experiment [6] (setting [7]); -25% in experiment [6] (setting [8]); 98.3% (active) in experiment [6] (at 50.0 µM).

For `O=C1CCC(Cc2ccc(C(F)(F)F)cc2)C(=O)N1` (stereo not given), the growth inhibition in experiment [1] (setting [7]) was -3%; in experiment [1] (setting [8]), 7%; in experiment [1] (at 50.0 µM) it was 1.65%; in experiment [2] (setting [7]), -1%; in experiment [2] (setting [8]), 3%; in experiment [2] (at 50.0 µM), 22.1%. The growth inhibition in experiment [3] (setting [7]) is 2%; in experiment [3] (setting [8]), 92% (active); in experiment [3] (at 50.0 µM) it was 95.8% (active); in experiment [4] (setting [7]), -3%; in experiment [4] (setting [8]), 5%; in experiment [4] (at 50.0 µM), -42.7%. Moreover, the growth inhibition in experiment [5] (setting [7]) was -2%; in experiment [5] (setting [8]) it was -2%; in experiment [5] (at 50.0 µM), -52.6%; in experiment [6] (setting [7]), -4%; in experiment [6] (setting [8]) it was 3%; in experiment [6] (at 50.0 µM), 6.6%.

Regarding `COc1ccc2ccc3c(c2c1)CCC(C(=O)O)C3CC(=O)O` (stereo not given), the growth inhibition in experiment [1] (setting [7]) is -9%; in experiment [1] (setting [8]), 9%; in experiment [1] (at 50.0 µM) it was 41.9%; in experiment [2] (setting [7]), -17%; in experiment [2] (setting [8]), 0%; in experiment [2] (at 50.0 µM), 97.5% (active). For the same molecule, the growth inhibition in experiment [3] (setting [7]) is -11%; in experiment [3] (setting [8]), 12%; in experiment [3] (at 50.0 µM) it was 43.6%; in experiment [4] (setting [7]), 0%; in experiment [4] (setting [8]) it was 27%; in experiment [4] (at 50.0 µM), 93.8% (active). For the same molecule, the growth inhibition in experiment [5] (setting [7]) was -11%; in experiment [5] (setting [8]), 26%; in experiment [5] (at 50.0 µM), 77.2% (active); in experiment [6] (setting [7]) it was -30%; in experiment [6] (setting [8]) it was 35%; in experiment [6] (at 50.0 µM), 84% (active).

Regarding `C1=Cc2ccccc2/C1=C/c1ccccc1`, the growth inhibition in experiment [1] (setting [7]) was -1%; in experiment [1] (setting [8]) it was 93% (active); in experiment [1] (at 50.0 µM) it was 86.3% (active); in experiment [2] (setting [7]), -32%; in experiment [2] (setting [8]), 89% (active); in experiment [2] (at 50.0 µM), 60.6%. The growth inhibition is 1% in experiment [3] (setting [7]); 97% (active) in experiment [3] (setting [8]); 88% (active) in experiment [3] (at 50.0 µM); -7% in experiment [4] (setting [7]); 56% in experiment [4] (setting [8]); 61.8% in experiment [4] (at 50.0 µM). For the same molecule, the growth inhibition in experiment [5] (setting [7]) is -4%; in experiment [5] (setting [8]), 95% (active); in experiment [5] (at 50.0 µM) it was 96.7% (active); in experiment [6] (setting [7]), 0%; in experiment [6] (setting [8]), 97% (active); in experiment [6] (at 50.0 µM), 91.2% (active).

On to `CC(=O)c1ccc2c(c1)CC1(C2)Cc2cc3c(c(C(=O)O)c2C1)CCC3` (stereo not given), for which the growth inhibition in experiment [1] (setting [7]) was 0%; in experiment [1] (setting [8]), 95% (active); in experiment [1] (at 50.0 µM), 90.3% (active); in experiment [2] (setting [7]) it was 10%; in experiment [2] (setting [8]), 95% (active); in experiment [2] (at 50.0 µM), 90.1% (active). Also, the growth inhibition was 34% in experiment [3] (setting [7]); 99% (active) in experiment [3] (setting [8]); 94.5% (active) in experiment [3] (at 50.0 µM); -3% in experiment [4] (setting [7]); 95% (active) in experiment [4] (setting [8]); 95% (active) in experiment [4] (at 50.0 µM). Further, the growth inhibition is 1% in experiment [5] (setting [7]); 95% (active) in experiment [5] (setting [8]); 85.8% (active) in experiment [5] (at 50.0 µM); 15% in experiment [6] (setting [7]); 97% (active) in experiment [6] (setting [8]); 88.6% (active) in experiment [6] (at 50.0 µM).

For the molecule `COc1cc2c(c(C3C(=O)N(C)c4ccc(Br)cc43)c1OC)OCO2` (stereo not given), the growth inhibition was 3% in experiment [1] (setting [7]); 3% in experiment [1] (setting [8]); 4.3% in experiment [1] (at 50.0 µM); 2% in experiment [2] (setting [7]); 4% in experiment [2] (setting [8]); 12.7% in experiment [2] (at 50.0 µM). For the same molecule, the growth inhibition is -1% in experiment [3] (setting [7]); 10% in experiment [3] (setting [8]); 11.3% in experiment [3] (at 50.0 µM); 5% in experiment [4] (setting [7]); 12% in experiment [4] (setting [8]); -3.8% in experiment [4] (at 50.0 µM). Further, the growth inhibition in experiment [5] (setting [7]) was 4%; in experiment [5] (setting [8]), -1%; in experiment [5] (at 50.0 µM), -1.85%; in experiment [6] (setting [7]), 4%; in experiment [6] (setting [8]), 10%; in experiment [6] (at 50.0 µM), 8.55%.

Regarding `O=C(c1cccs1)N(C(=S)N1CCN(c2ccccn2)CC1)c1ccccc1`, the growth inhibition in experiment [1] (setting [7]) was 10%; in experiment [1] (setting [8]), 16%; in experiment [1] (at 50.0 µM), 15.4%; in experiment [2] (setting [7]) it was -8%; in experiment [2] (setting [8]) it was 8%; in experiment [2] (at 50.0 µM), 7.85%. For the same molecule, the growth inhibition is 3% in experiment [3] (setting [7]); 1% in experiment [3] (setting [8]); 36.6% in experiment [3] (at 50.0 µM); 6% in experiment [4] (setting [7]); 10% in experiment [4] (setting [8]); 20.8% in experiment [4] (at 50.0 µM). The growth inhibition in experiment [5] (setting [7]) is -2%; in experiment [5] (setting [8]) it was 3%; in experiment [5] (at 50.0 µM), 16.1%; in experiment [6] (setting [7]), -3%; in experiment [6] (setting [8]), 14%; in experiment [6] (at 50.0 µM) it was 63.8%.

Regarding `COC(=O)c1ccc(C)cc1C1CN=NC12Cc1cc(C)ccc1C2=O` (stereo not given), the growth inhibition was 10% in experiment [1] (setting [7]); 50% in experiment [1] (setting [8]); 5.35% in experiment [1] (at 50.0 µM); 8% in experiment [2] (setting [7]); 44% in experiment [2] (setting [8]); 19.6% in experiment [2] (at 50.0 µM). Besides, the growth inhibition is 5% in experiment [3] (setting [7]); 67% in experiment [3] (setting [8]); 68.6% in experiment [3] (at 50.0 µM); 6% in experiment [4] (setting [7]); 44% in experiment [4] (setting [8]); 37.2% in experiment [4] (at 50.0 µM). For the same molecule, the growth inhibition in experiment [5] (setting [7]) was 6%; in experiment [5] (setting [8]) it was 73% (active); in experiment [5] (at 50.0 µM) it was 46.1%; in experiment [6] (setting [7]), 13%; in experiment [6] (setting [8]), 65%; in experiment [6] (at 50.0 µM), 65%.

Regarding `O=C(C[n+]1ccc2ccccc2c1)c1ccc2ccc3ccccc3c2c1`, the growth inhibition in experiment [1] (setting [7]) is 5%; in experiment [1] (setting [8]), 92% (active); in experiment [1] (at 50.0 µM), 97.7% (active); in experiment [2] (setting [7]), 0%; in experiment [2] (setting [8]) it was 73% (active); in experiment [2] (at 50.0 µM) it was 85.8% (active). In addition, the growth inhibition in experiment [3] (setting [7]) is -3%; in experiment [3] (setting [8]) it was 89% (active); in experiment [3] (at 50.0 µM) it was 96% (active); in experiment [4] (setting [7]) it was 1%; in experiment [4] (setting [8]) it was 72% (active); in experiment [4] (at 50.0 µM) it was 98.2% (active). For the same molecule, the growth inhibition in experiment [5] (setting [7]) was -11%; in experiment [5] (setting [8]), 92% (active); in experiment [5] (at 50.0 µM), 93% (active); in experiment [6] (setting [7]) it was -4%; in experiment [6] (setting [8]), 99% (active); in experiment [6] (at 50.0 µM), 98.7% (active).

Turning to `Oc1ccc2c(c1O)/C(=C/C=NCC1(O)OCC(O)C(O)C1O)C=N2` (stereo not given), the growth inhibition was 2% in experiment [1] (setting [7]); -7% in experiment [1] (setting [8]); 67.3% in experiment [1] (at 50.0 µM); 5% in experiment [2] (setting [7]); -7% in experiment [2] (setting [8]); 67.4% in experiment [2] (at 50.0 µM). Also, the growth inhibition in experiment [3] (setting [7]) is 4%; in experiment [3] (setting [8]), 1%; in experiment [3] (at 50.0 µM), 88.4% (active); in experiment [4] (setting [7]) it was 0%; in experiment [4] (setting [8]), -9%; in experiment [4] (at 50.0 µM) it was 83.5% (active). The growth inhibition in experiment [5] (setting [7]) was 2%; in experiment [5] (setting [8]), -3%; in experiment [5] (at 50.0 µM), 48.3%; in experiment [6] (setting [7]), 2%; in experiment [6] (setting [8]) it was -2%; in experiment [6] (at 50.0 µM), 77% (active).
